Values joined by “and” are separate entries in the source; they are usually repeats but may differ in a detail not shown here. Identical values can stand only once. Records with an inconclusive call do not appear. Where a call stands in place of a potency, no number is given. Active and inactive are the calls of the source. The call rests on the fitted dose curve; in most records, active means well fitted cell-killing curve with a large enough effect in the repeat runs; inconclusive means weak or mixed curves; inactive means flat fitted curve, though single readings scatter.
Potency means the concentration at half of the fitted maximal effect.

The nature of this assay: qHTS RealTime-Glo MT Cell Viability Assay in HepG2 cells - 24 hour (AID 1224867). Further: nearly all actives have a fitted effect of over 50% in size. The settings on record: RealTime-Glo luminescence; series mostly up to 76.8 µM. From the text: U.S. Tox21 Program National Center for Advancing Translational Sciences [NCATS] NIH Chemical Genomics Center [NCGC] U.S. Environmental Protection Agency [EPA] National Institutes of Environmental Health Sciences [NIEHS] National Toxicology Program [NTP] U.S. Food and Drug Administration [FDA] Tox21 Assay Overview: Measure of cell viability is critical in the cell-base assay. Analysis of cell viability is necessary for the characterization of cell responses to cytotoxic drugs and environmental stress. A RealTime-Glo MT Cell Viability Assay to monitor cell viability in real time of continues cell culture during 40 hours of compound treatment was used to screen Tox21 10K library compounds in HepG2 cells. The RealTime-Glo MT Cell Viability Assay is a nonlytic, homogeneous, bioluminescent method to measure cell viability in real time using a simple, plate-based method. The assay involves adding NanoLuc luciferase and a cell-permeant prosubstrate to cells in culture. Viable cells reduce the proprietary prosubstrate to generate a substrate for NanoLuc luciferase. This substrate diffuses from cells into the surrounding culture medium, where it is rapidly used by the NanoLuc Enzyme to produce a luminescent signal. The signal correlates with the number of viable cells, making the assay well suited for cytotoxicity studies.
Tox21 Assay Protocol Summary: The mixture of HepG2 cell suspension and reagents were dispensed at 600cells/6 ul/well in 1536-well tissue culture treated black solid bottom plates using a Multidrop dispenser. After the assay plates were incubated at a 37 C/5% CO2 incubator for 5 hours, 23 nL of compounds dissolved in DMSO, positive and negative controls was transferred to the assay plate by a pintool work station. The plates were incubated at 37 C for 40 hours. The luminescence intensity were measured at 0h, 8h, 16h, 24h, 32h and 40h time points using ViewLux plate reader during compound treatment.
For `OCCC(O)CO` (stereo not given), the Potency result was “inactive”. Still for that read-out and setting: the same measure for `CSc1c(Cl)c(Cl)c(Cl)c(Cl)c1Cl`: “inactive”; for `CCc1c(Br)c(Br)c(Br)c(Br)c1Br`: “inactive”. As to `CCC(C)C(=O)OC` (stereo not given), the Potency result was “inactive”. In the case of `CCC(=O)CC(C)CC` (stereo not given), the activity change, negative = cytotoxicity is -0.146% [at 0.29 µM] (inactive). On to `CCCCCCCCCCCC(=O)N(CC)CC`, for which the Potency entry was “inactive”.

As to `COC(=O)NCCC[Si](OC)(OC)OC`, the Potency result is “inactive”.

`CCN=C1C=CC(=C(c2ccc(N(CC)CC)cc2)c2ccc(N(CC)CC)cc2)c2ccccc21`: the Potency is 17.3 µM (active). As for `Oc1ccc(-c2ccccc2)c(Cl)c1`, the Potency entry was “inactive”. Take `COc1ccc(-n2nc(CCC(=O)N(C)O)cc2-c2ccc(Cl)cc2)cc1`: the Potency result is “inactive”. As for `COc1cccc(OC)c1O`, the Potency result was “inactive”.

Regarding `CC(C)(C)CC(C)(C)c1ccccc1O`, the Potency result is “inactive”. Same read-out and setting: the same measure for `CCc1cccc(CC)c1N(COC)C(=O)CS(=O)(=O)O`: “inactive”; for `CC(=O)c1ccccc1N`: “inactive”; for `N#CSCSc1nc2ccccc2s1`: 38.9 µM (active). Same read-out and setting: in the case of `Cc1ccc(CCn2c3c(c4cc(Cl)ccc42)CN(C)CC3)cn1` it was “inactive”. Regarding `CCN1CCN(c2cc(-c3ccc(F)cc3)c3c(n2)CCCCCC3)CC1`, the activity change, negative = cytotoxicity was -8.27% [at 15.8 µM] (inactive). Turning to `Clc1cccnc1`, the Potency result was “inactive”. With `CC(C)=CCCC(C)CCOC(=O)C(C)C` (stereo not given), the Potency result is “inactive”.

Regarding `CCCC(C)CCC(C)=O` (stereo not given), the Potency result was “inactive”. Take `CC1=CP(=O)(c2ccccc2)CC1` (stereo not given): the Potency result is “inactive”. With `O=C=NCc1cccc(CN=C=O)c1`, the activity change, negative = cytotoxicity is 1.03% [at 15.8 µM] (inactive). Turning to `NC(=O)c1nc(-c2cccc(-c3cc(F)ccc3OCC(F)(F)C(F)(F)F)c2)n[nH]1`, the Potency entry is “inactive”. Same read-out and setting: in the case of `Cn1cnc2ncnc(N)c21` it was “inactive”.

For the compound `CCN(CC)c1cccc(C)c1`, the Potency entry was “inactive”. Same read-out and setting: in the case of `O=Cc1ccc(F)cc1` it was “inactive”; in that of `C=C(C)C(=O)OCCC[Si](Cl)(Cl)Cl`, “inactive”. Still for that read-out and setting: the same measure for `O=C(Oc1ccccc1)c1cccc(C(=O)Oc2ccccc2)c1`: “inactive”; for `C=C[C@](C)(O)CC[C@@H]1[C@@]2(C)CCCC(C)(C)[C@@H]2CC[C@@]1(C)O`: 49 µM (active); for `COC(=O)CC#N`: “inactive”. The same measure, in the same setting: the same measure for `CSc1ccc2c(c1)N(CCC1CCCCN1C)c1ccccc1S2` (stereo not given): 48.8 µM (active) and 23.9 µM (active); for `CN1CCN(C2Cc3ccccc3Sc3ccc(Cl)cc32)CC1` (stereo not given): 23.9 µM (active); for `CCOB(OCC)OCC`: “inactive”.

`CC(C)(C)C1=CC(=O)C=C(C(C)(C)C)C1=O`: the Potency entry was “inactive”. For `COc1cc(C(=O)NS(=O)(=O)c2ccccc2C)ccc1Cc1cn(C)c2ccc(NC(=O)OC3CCCC3)cc12`, the Potency entry is “inactive”. Still for that read-out and setting: in the case of `CC(C)c1ccccc1N` it was “inactive”; in that of `CCCC(=O)OCC(COC(=O)CCC)OC(=O)CCC`, “inactive”; in that of `Cc1cc2c(C(C)C)c(O)c(O)c(C=O)c2c(O)c1-c1c(C)cc2c(C(C)C)c(O)c(O)c(C=O)c2c1O`, 21.3 µM (active). Still for that read-out and setting: the same measure for `O=C1OC(=O)c2ccc3c4c(ccc1c24)C(=O)OC3=O`: “inactive”. For the compound `O=C1NCCN1CCN1CCC(c2cn(-c3ccc(F)cc3)c3ccc(Cl)cc23)CC1`, the Potency is 23.9 µM (active).

The values above are taken from PubChem BioAssay (Tox21).
